Drawing on PubChem BioAssay (NCATS), this text covers Potency for 7 compounds.

Molecules are shown by their SMILES. Inconclusive results are not listed. Where a call stands in place of a potency, no number is given. Calls of active or inactive are those of the source. Calls follow the shape of the dose curve; as a rule, active = well fitted inhibition curve with a large enough effect; inconclusive = small, poorly fitted or top-dose-only effect; inactive = flat fitted curve, though single readings scatter.
Potency is read from the fitted curve at half-maximal effect.

Chain of Voltage-gated inwardly rectifying potassium channel KCNH2 (Homo sapiens) (Q12809 whole entry, looked up): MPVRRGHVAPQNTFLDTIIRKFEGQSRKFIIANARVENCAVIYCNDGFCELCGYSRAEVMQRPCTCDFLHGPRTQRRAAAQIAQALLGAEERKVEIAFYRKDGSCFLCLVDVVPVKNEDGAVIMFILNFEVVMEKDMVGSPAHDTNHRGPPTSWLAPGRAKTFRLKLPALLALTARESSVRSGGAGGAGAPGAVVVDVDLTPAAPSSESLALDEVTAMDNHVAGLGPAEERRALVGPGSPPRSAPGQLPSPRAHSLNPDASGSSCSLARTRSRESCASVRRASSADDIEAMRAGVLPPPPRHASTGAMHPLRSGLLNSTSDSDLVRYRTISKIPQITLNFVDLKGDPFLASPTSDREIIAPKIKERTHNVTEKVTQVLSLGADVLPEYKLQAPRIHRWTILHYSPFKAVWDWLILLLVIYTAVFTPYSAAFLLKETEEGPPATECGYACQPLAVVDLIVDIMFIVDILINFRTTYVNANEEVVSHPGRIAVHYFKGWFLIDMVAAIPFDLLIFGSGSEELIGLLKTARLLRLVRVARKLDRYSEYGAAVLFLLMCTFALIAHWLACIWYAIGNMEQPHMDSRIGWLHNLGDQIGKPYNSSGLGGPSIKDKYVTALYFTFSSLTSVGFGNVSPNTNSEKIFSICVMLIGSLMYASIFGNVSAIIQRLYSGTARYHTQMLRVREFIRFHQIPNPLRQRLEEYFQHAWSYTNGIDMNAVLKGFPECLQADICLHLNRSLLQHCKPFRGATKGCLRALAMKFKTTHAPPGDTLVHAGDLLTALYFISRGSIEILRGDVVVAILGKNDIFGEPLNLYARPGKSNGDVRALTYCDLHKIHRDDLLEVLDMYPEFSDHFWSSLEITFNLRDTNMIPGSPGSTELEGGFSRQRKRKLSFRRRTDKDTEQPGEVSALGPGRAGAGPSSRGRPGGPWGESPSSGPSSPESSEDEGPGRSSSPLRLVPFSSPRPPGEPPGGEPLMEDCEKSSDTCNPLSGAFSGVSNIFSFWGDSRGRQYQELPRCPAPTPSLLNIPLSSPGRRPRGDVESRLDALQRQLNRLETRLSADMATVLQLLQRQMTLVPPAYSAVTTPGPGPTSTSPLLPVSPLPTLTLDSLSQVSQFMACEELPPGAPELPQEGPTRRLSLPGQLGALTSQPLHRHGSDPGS

This experiment concerns the target Voltage-gated inwardly rectifying potassium channel KCNH2 (Homo sapiens) (UniProt Q12809). The experiment can be described thus: qHTS Assay for Small Molecule Inhibitors of the Human hERG Channel Activity (AID 588834).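 Also: lower thallium flux fluorescence means stronger hERG block; nearly all actives have a fitted effect of over 50% in size.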 The note with it: U2OS BacMam hERG, FluxOR thallium flux fluorescence; series mostly up to 46.1 µM. In short, it runs like this: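 Thallium-flux (FluxOR) read-out on FDSS: fluorescence read 10 s before and 2 min after stimulation buffer. hERG-BacMam-transduced U2OS cells, compound exposure about 10 min. AC50 by standard Hill equation.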
Background: In qHTS, concentration-response curves come from the screen itself.
For `CNCC(=O)N[C@@H](CCCN=C(N)N)C(=O)N[C@H](C(=O)N[C@@H](Cc1ccc(O)cc1)C(=O)N[C@H](C(=O)N[C@@H](Cc1cnc[nH]1)C(=O)N1CCC[C@H]1C(=O)N[C@@H](C)C(=O)O)C(C)C)C(C)C`, the Potency result is “inactive”.
The figure for `O=C(OC[C@H]1O[C@@H](OC(=O)c2cc(O)c(O)c(OC(=O)c3cc(O)c(O)c(O)c3)c2)[C@H](OC(=O)c2cc(O)c(O)c(OC(=O)c3cc(O)c(O)c(O)c3)c2)[C@@H](OC(=O)c2cc(O)c(O)c(OC(=O)c3cc(O)c(O)c(O)c3)c2)[C@@H]1OC(=O)c1cc(O)c(O)c(OC(=O)c2cc(O)c(O)c(O)c2)c1)c1cc(O)c(O)c(OC(=O)c2cc(O)c(O)c(O)c2)c1` is 25.1 µM (active); for `CN[C@@H]1[C@@H](O)[C@@H](O[C@@H]2[C@@H](O)[C@H](OC3OC(CN)=CCC3N)[C@@H](N)C[C@H]2N)OC[C@]1(C)O` (some centres not stated) it is “inactive”.
For the compound `CC[C@H](CC[C@@H](C)[C@H]1CC[C@H]2[C@@H]3CC=C4C[C@@H](O)CC[C@]4(C)[C@H]3CC[C@]12C)C(C)C`, the Potency result is “inactive”.
For `CC(C)(C)NCC(O)CSc1nc(-c2ccc(C(N)=O)s2)cs1` (configuration not stated), the Potency entry is “inactive”.
The entry for `CC[C@H]1OC(=O)C[C@@H](O)[C@H](C)[C@@H](O[C@@H]2O[C@H](C)[C@@H](O[C@H]3C[C@@](C)(O)[C@@H](O)[C@H](C)O3)[C@H](N(C)C)[C@H]2O)[C@@H](CC=O)C[C@@H](C)C(=O)/C=C/C(C)=C/[C@@H]1CO[C@@H]1O[C@H](C)[C@@H](O)[C@@H](OC)[C@H]1OC` is “inactive”; for `Nc1nc(/C(=C/CC(=O)O)C(=O)N[C@@H]2C(=O)N3C(C(=O)O)=CCS[C@H]23)cs1` it is “inactive”.
